HPGD inh – inhibitors of human 15-hydroxyprostaglandin dehydrogenase (HPGD) | P15428 | purified HPGD, NADH fluorescence kinetic, PGE2 substrate | Potency, µM, without a hit: at the highest dose activity change, negative = inhibition, actives largely listed as inhibitors | 4.3% of 150,000 active; also: potency is read from the fitted curve at half-maximal effect
Target sequence (P15428 whole entry, looked up): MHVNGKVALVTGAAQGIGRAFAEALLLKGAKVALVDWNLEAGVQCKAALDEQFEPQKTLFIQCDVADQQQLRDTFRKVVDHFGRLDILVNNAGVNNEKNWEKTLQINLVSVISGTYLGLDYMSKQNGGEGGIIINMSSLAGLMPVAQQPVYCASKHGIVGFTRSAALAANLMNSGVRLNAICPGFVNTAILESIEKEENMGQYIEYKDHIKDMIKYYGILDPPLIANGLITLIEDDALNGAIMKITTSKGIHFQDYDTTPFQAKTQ
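20 nM HPGD preincubated 15 min at room temperature with compound in 50 mM Tris-HCl pH 8, 0.01% Tween 20. Started with 1 mM NAD+ and 30 uM prostaglandin E2; NADH fluorescence (360/450 nm) read 5 times over 30-s intervals, last minus first.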
PNC assembly inh – blocks assembly of the perinucleolar compartment | PC3M PTB-GFP, PNC prevalence imaging, 16 h; active compounds read low | activity change (PNC), negative = inhibition, % at 10 µM | 3.1% of 140,000 active | AID 2417;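 active = readout at or below -70, meaning at least 70% loss of cells showing the perinucleolar compartment, a nuclear body marking cancer cells; inconclusive = readout between -30 and a set limit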;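 also: plate controls were DMSO wells for no effect and camptothecin positive control wells for full effect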
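PC3M cells stably expressing PTB-GFP, 750–1000 cells/well, treated 16 h at 37 °C with compound (23 nl of library stock), in duplicate. After paraformaldehyde fixation and Hoechst stain, imaged at 20x; PNC prevalence scored by image analysis.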
ALDH1A1 block – inhibitors of human aldehyde dehydrogenase 1A1. AID 1030. Potency, µM (doses to about 75.3 µM), for inactives: at the highest dose activity, negative = inhibition, actives largely listed as inhibitors. P00352. 7.3% of 220,000 active. Purified ALDH1A1, NADH fluorescence, propionaldehyde substrate;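 also: potency is read from the fitted curve at half-maximal effect; plate controls were no enzyme wells and a reference inhibitor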
Active calls of the source: *; ? = inconclusive; / = not tested or not shown. Most compounds without a hit are left out; they make up all but 11% or so of the library. Unless noted, calls follow the shape of the dose curve; as a rule, active = well fitted inhibition curve with a large enough effect (not every such curve was filed as active); inconclusive = small, poorly fitted or top-dose-only effect, or another doubt; inactive = no such curve, though single readings can be large or run the other way. Unless noted, % is scaled to controls: 0 for no effect and ±100 for the full control effect.

SMILES | HPGD inh | PNC assembly inh | ALDH1A1 block
CC(C)OCC(O)CCc1n[nH]c(=S)n1-c1ccccc1 (centres undefined) | -14.8% | 43.7 | 1.8%
CCn1c(SCC(=O)Nc2cccnc2Cl)nnc1-c1ccccc1 | -3.2% | -8.1 | 3.7%
O=C(CCc1ccccc1)Nc1ccccc1C(F)(F)F | / | / | -3.2%
CCOCCCNC(=O)/C(C#N)=C/c1ccc(Cl)c([N+](=O)[O-])c1 | / | / | 10µM*
COc1cc(NC(=O)C2=C(N3CCOCC3)/C(=C\c3ccc(N(C)C)cc3)CCC2)cc(OC)c1OC | -8.3% | 3.1 | 17.8µM*
CC(=O)C1=C(C)OC(N)=C(C#N)C1c1cc2cccc(C)c2nc1Cl (centres undefined) | ? | 63.5 | ?
CCCc1nc(SCC(=O)c2ccc(F)cc2)c2ccccc2n1 | / | / | 17.8µM*
COc1ccc(Oc2ncc3nc(C)c(=O)n(CCc4ccccc4)c3n2)cc1 | -4.9% | / | 0.224µM*
CCN(CC)S(=O)(=O)c1ccc2oc(SCC(=O)NCc3ccccc3)nc2c1 | -10.3% | -22.2 | -13.8%
O=C(CCCN1C(=O)/C(=C\c2ccco2)SC1=S)Nc1ccc2ccccc2c1 | -2.7% | -15.6 | ?
CCn1c(=O)cc(SCC(=O)N2CCCCC2)c2ccccc21 | 7.94µM* | -10.9 | 20µM*
COc1cc(C)nc(-n2nc(C)cc2OC)n1 | -7.8% | ? | 6.0%
COc1ccc(S(=O)(=O)N2CCOCC2)cc1NC(=O)CCc1c[nH]c2ccccc12 | / | / | 14.1µM*
Cc1cc(C)n(/N=C/c2ccco2)c(=O)c1C#N | -13.8% | -7.1 | -0.1%
CCCc1[nH]n(-c2nc3ccccc3s2)c(=O)c1C=NCC1CCCO1 (centres undefined) | -19.7% | -19.9 | 25.1µM*
COc1ccccc1NS(=O)(=O)c1cc(C(=O)NCCC(C)C)ccc1F | / | / | 4.9%
COc1ccc(CCC(=O)OCC(=O)c2ccc(C)cc2)cc1 | -13.0% | ? | -4.1%
S=C(NCCc1ccccc1)N1CCN(Cc2ccc(Cl)c(Cl)c2)CC1 | / | -29.4 | -2.8%
C=CCSc1nc2sc3c(c2c(=O)n1CC)CCc1ccccc1-3 | 2.24µM* | -4.2 | 1.58µM*
CC1CCN(C(=O)c2ccc(NS(C)(=O)=O)cc2)CC1 | 10µM* | -18.3 | ?
C=C[C@@H](C)[C@](C)(O)c1ccccc1 | -7.7% | / | -0.2%
O=C(N/N=C/c1cccnc1)C(O)(c1ccccc1)c1ccccc1 | -3.8% | 95.3 | -7.3%
CCOC(=O)C1=C(CC)Nc2ccccc2N=C1NC(=O)c1ccc(S(=O)(=O)N(C)C)cc1 | -23.7% | ? | ?
O=C(CN1CCN(c2ccccc2F)CC1)Nc1ccccc1F | 2.9% | 15.5 | 20µM*
COc1ccc(NC(=S)N(CCc2c(C)[nH]c3ccccc23)Cc2cccnc2)cc1 | -13.1% | 61.1 | -5.2%
SMILES | HPGD inh | PNC assembly inh | ALDH1A1 block
Cc1ccc(SCCC(=O)N2CCOCC2)cc1 | -6.5% | ? | 8.2%
CC1CCCCN1C(=O)c1cc2nc(-c3ccccc3)cc(-c3ccccc3)n2n1 (centres undefined) | ? | 7.8 | ?
O=C(Nc1nccs1)C1CCCN1S(=O)(=O)c1ccc(Cl)cc1 (centres undefined) | -19.2% | ? | 17.8µM*
O=C(Nc1ccccc1)N1CCCN(Cc2ccccc2F)C1 | 25.1µM* | -16.6 | 2.3%
CCOC(=O)c1sc(NC(=O)C2CC2)nc1C | -9.0% | -12.9 | 4.2%
O=C(Nc1ccc(Cl)c(Cl)c1)OCCNC(=O)c1cccc(Cl)c1 | -6.0% | -6.2 | -3.2%
CCOc1ccccc1N1CCN(c2nc3ccccc3nc2C(C#N)C(=O)OC)CC1 (centres undefined) | -14.0% | 37.0 | -1.6%
Cc1ccc(OC(=O)c2oc3ccc(F)cc3c2C)c(C)c1 | -20.1% | ? | -0.9%
Cc1ccc(S(=O)(=O)NC(=O)Nc2cc(C(C)(C)C)on2)cc1 | / | / | 1.3%
COc1ccc(N2CCN(C(=O)c3ccc(OCC4CCCO4)cc3)CC2)cc1 (centres undefined) | -6.9% | 22.6 | 5.5%
COc1ccc(/C=C2\SC(=S)NC2=O)cc1OS(=O)(=O)c1ccc(NC(C)=O)cc1 | / | / | 0.708µM*
O=C(Nc1nc2c(s1)CCCC2)c1cccnc1 | -9.8% | 31.6 | 11.2µM*
COc1ccccc1/C=C/C=N/n1c(-c2n[nH]c3c2CCC3)n[nH]c1=S | / | / | 8.91µM*
CCOC(=O)N1CCC(NC(=O)C2CCN(C(=O)N3CC(C)Oc4ccccc43)CC2)CC1 (centres undefined) | -7.9% | -2.1 | ?
O=c1oc2c(-c3cccc(F)c3)cc(O)cc2s1 | / | / | 0.5%
Cn1c(=O)c2c(SCc3cccnc3)nc(CC(C)(C)C)nc2n(C)c1=O | -17.8% | ? | 0.891µM*
O=C1N=C(N2CCOCC2)S/C1=C/c1ccc(-c2ccccc2Cl)o1 | -18.5% | -14.8 | -10.3%

Screening results deposited in PubChem BioAssay by National Center for Advancing Translational Sciences (NCATS).
